Source: PubChem (National Center for Advancing Translational Sciences (NCATS))
USP1-UAF1 inh: Inhibitors of USP1/UAF1: Primary Screen | Ubiquitin carboxyl-terminal hydrolase 1 (Homo sapiens), O94782 | recombinant USP1/UAF1, Ub-Rhodamine cleavage fluorescence | Potency, µM (doses to about 57.1 µM), inactives show top-dose activity change, negative = inhibition, most hits filed as inhibitors | actives 0.23% (n = 390,000) | AID 743255, 2014; active = well fitted inhibition curve with a large enough effect; inconclusive = small, poorly fitted or top-dose-only effect; inactive = no such curve, though single readings can be large or run the other way; also: potency is read from the fitted curve at half-maximal effect; % is scaled to controls: 0 for no effect and ±100 for the full control effect; nearly all actives have a fitted effect of over 60% in size
Target sequence (O94782 whole entry, looked up): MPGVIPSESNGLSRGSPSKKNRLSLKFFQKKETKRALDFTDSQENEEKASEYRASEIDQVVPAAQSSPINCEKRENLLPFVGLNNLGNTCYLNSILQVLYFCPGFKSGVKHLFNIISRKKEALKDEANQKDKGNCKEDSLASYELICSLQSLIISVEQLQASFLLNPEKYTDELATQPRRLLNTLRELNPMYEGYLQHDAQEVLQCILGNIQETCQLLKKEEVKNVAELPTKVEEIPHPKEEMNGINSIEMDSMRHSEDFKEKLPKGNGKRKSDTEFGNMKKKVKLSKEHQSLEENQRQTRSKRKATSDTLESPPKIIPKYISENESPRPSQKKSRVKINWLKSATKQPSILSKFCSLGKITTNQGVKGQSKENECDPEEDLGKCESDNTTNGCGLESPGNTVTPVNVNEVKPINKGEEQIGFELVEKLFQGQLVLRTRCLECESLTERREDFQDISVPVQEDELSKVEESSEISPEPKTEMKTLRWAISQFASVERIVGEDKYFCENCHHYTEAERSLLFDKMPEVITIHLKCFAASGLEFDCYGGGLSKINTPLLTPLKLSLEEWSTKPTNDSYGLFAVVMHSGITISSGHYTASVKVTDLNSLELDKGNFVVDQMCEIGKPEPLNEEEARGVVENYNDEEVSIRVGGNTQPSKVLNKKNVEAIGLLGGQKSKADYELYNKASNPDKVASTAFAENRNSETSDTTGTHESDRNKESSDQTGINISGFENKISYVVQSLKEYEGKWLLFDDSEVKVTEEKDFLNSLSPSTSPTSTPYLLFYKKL
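In this screen, compounds sit with the deubiquitinase complex (1nM) for 15 min at room temperature before Ub-Rho is added at 150nM final. Fluorescence rise is then followed for 6 reads every 60 seconds.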
D1 PAM: Potentiators of Human D1 Dopamine Receptor: qHTS; AID 504651, 2011; actives 0.036% (n = 360,000); D(1A) dopamine receptor (Homo sapiens), P21728; potentiation, % at 10 µM; HEK293 TREx D1 cells, calcium flux, dopamine EC20 potentiation; in the data active = potentiation above about 30%; also: 0% is about no effect
TRHR PAM: qHTS for Small Molecule Agonists and Allosteric Enhancers of Human TRH Receptor: Primary Screen for Enhancers; Thyrotropin-releasing hormone receptor (Homo sapiens), P34981; TRHR cells, fluo-8 calcium fluorescence, EC20 TRH enhancement; enhancement, % at 2 µM; actives 0.66% (n = 360,000); AID 493056, 2011; in the data active = enhancement above about 30%; also: 0% is about no effect
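TRHR-expressing cells loaded with fluo-8 calcium dye were read kinetically (ex 480/em 530) during compound addition, then stimulated with an EC20 of TRH (10 nM final). Enhancement of the Gq-mediated intracellular calcium response was scored.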
D1 antag: Antagonist of Human D 1 Dopamine Receptor: qHTS; actives 3.2% (n = 360,000); D(1A) dopamine receptor (Homo sapiens), P21728; HEK293 TREx D1 cells, calcium flux, dopamine EC80; hits give low values; activity change, negative = inhibition, % at 10 µM; in the data active = activity change below about -30%; also: % is scaled to controls: 0 for no effect and ±100 for the full control effect
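Compound effects on dopamine-evoked calcium signalling were measured in tetracycline-induced HEK293 Trex D1 cells. Dopamine at EC80 followed a 180 s compound pre-read, and fluorescence was tracked kinetically for 180 s more.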
TRHR agonist: qHTS for Small Molecule Agonists and Allosteric Enhancers of Human TRH Receptor: Primary Screen for Agonists; Thyrotropin-releasing hormone receptor (Homo sapiens), P34981; TRHR cells, calcium flux fluo-8, FDSS agonist mode; activation, % at 2 µM; actives 0.18% (n = 360,000); AID 493084, 2011; also: 0% is about no effect
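TRHR-expressing cells loaded with fluo-8 calcium dye; 23 nL library compound pin-transferred, kinetic FDSS fluorescence (Ex 480/Em 530) recorded about 180 s for agonist-induced calcium release, before a 10 nM TRH EC20 addition for potentiator mode.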
D1 ag: Allosteric Agonists of the Human D1 Dopamine Receptor: qHTS. HEK293 T-REx D1 cells, calcium flux, agonist mode. D(1A) dopamine receptor (Homo sapiens), P21728. AID 504660, 2011. activation, % at 2 µM. actives 1% (n = 360,000); also: 0% is about no effect
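Agonism was scored from calcium flux recorded over 180 s (1 read/s) after pintool compound addition, following a 10-cycle baseline. Cells were inducible force-coupled HEK293 TREx D1, plated overnight at 30 C and loaded with no-wash calcium dye.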
Starred values were filed as active, the others as inactive; ? = inconclusive; . = not tested or not shown. Rows were chosen to be rich in hits. Some 4.4% of all compounds tested hit in one or more screens of this group. Rule as the data show it, unless noted: active = activation above about 30%; inactive = the rest.

SMILES	USP1-UAF1 inh	D1 PAM	TRHR PAM	D1 antag	TRHR agonist	D1 ag
CC(Oc1ccccc1)C(=O)Nc1ccc(C(=O)OCc2cc(=O)n3ccsc3n2)cc1 (centres undefined)	-7%	1	-4	10	0	15
CCOc1ccc(CC(=O)C2C(=O)CC(C)(C)CC2=O)cc1OCC	-11%	7	9	6	0	3
O=C(Cc1ccc(Cl)cc1)NNC(=S)NC(=O)c1cccs1	4%	-5	-3	4	5	47*
COc1ccc(/C=C2\N=C(SC)N(c3ccccc3OC)C2=O)cc1	-25%	-8	-6	-34*	-1	14
Cc1ccc(N2CC(NC(=O)/C=C\c3ccc4c(c3)OCO4)CC2=O)cc1C (centres undefined)	-22%	-1	-2	.	0	2
CNS(=O)(=O)c1ccc2ccccc2c1	-21%	6	1	-18	-1	1
COc1ccc(NC(=O)Cn2c(=O)n(Cc3ccco3)c(=O)c3sc4ccccc4c32)cc1OC	-25%	-4	-4	-10	0	2
COc1ccc(C(=O)NNC(=O)c2ccc3ccccc3c2O)cc1	-7%	-1	1	-2	0	2
O=C(Nc1cc(C(F)(F)F)ccc1Cl)C(O)Cc1ccccc1 (centres undefined)	.	-4	2	22	-1	2
CCn1cc2nc(SCC(=O)Nc3ccccc3F)n(Cc3ccc(C)cc3)c(=O)c2n1	-5%	-1	1	-1	1	7
O=C(c1ccccc1)N1CCCc2ccccc21	-7%	-4	1	-2	0	1
OCCN1CCN(CC/C=C2/c3ccccc3Sc3ccc(C(F)(F)F)cc32)CC1	-30%	-3	2	-88*	-1	23
Cc1c(Cl)cccc1-c1ccc(CNCCSc2nnnn2-c2ccccc2)o1	-25%	4	3	0	2	8
O=C(NC1CCCCC1)C1CCCN(S(=O)(=O)c2cccc3cccnc23)C1 (centres undefined)	-14%	-10	-2	-30*	-1	0
O=C(CCCc1cccs1)N1CCN(S(=O)(=O)c2ccccc2Br)CC1	-14%	-12	-7	-31*	0	1
COc1ccc(NC(=O)CSc2nnc(NC(=O)Nc3ccccc3)s2)c(OC)c1	-2%	-2	-1	.	0	-1
COc1ccc(NC(=O)CCNS(=O)(=O)c2ccc3c(c2)CCCC(=O)N3)cc1	-17%	4	-24	-13	1	1
COc1ccc(-c2nc3c(C#N)c[nH]n3c2NC2CCCCC2)cc1	?	-1	-5	10	0	-1
CC1(C)Cc2c(cnn2-c2cccc(F)c2)C(NC(=O)c2ccc[n+]([O-])c2)C1 (centres undefined)	-8%	-1	31*	-23	0	1
CCO/N=C/C(=O)Nc1ccc(F)cc1F	-12%	-2	2	-75*	1	0
COc1cc(C(=O)NNC(=O)C2CCC2)cc(OC)c1OC	-12%	-5	4	-48*	0	3
CCCCCCOc1ccc(N2C(=O)CC(N3CCN(C(=O)c4ccco4)CC3)C2=O)cc1 (centres undefined)	-16%	-4	0	-41*	1	19
CCn1c2ccccc2c2cc(CNCc3ccc(OC)cc3OC)ccc21	-18%	-4	6	-28	9	94*
Cc1ccc(Nc2c(-c3ccc(N4CCOCC4)cc3)nc3c(C)cccn23)cc1	-1%	-1	-5	-32*	0	3
COc1cc(C(=O)NCCCN2CCCC2=O)ccc1OCc1ccc(Cl)cc1Cl	?	-10	-2	-16	0	38*
SMILES	USP1-UAF1 inh	D1 PAM	TRHR PAM	D1 antag	TRHR agonist	D1 ag
Cc1nc(-c2ccc(S(=O)(=O)N3CCCN(CCc4ccccc4)CC3)s2)cs1	-1%	-4	-1	-22	1	31*
CCOc1ccccc1NC(=O)c1ccc2c(Cl)c3c(nc2c1)CCC3	-21%	-1	1	-1	-1	3
Cc1cccn2c(=O)c3cc(C(=O)NC(C)C)n(C)c3nc12	?	-4	-1	-23	0	2
Cc1ccccc1-c1nc(CN2CCC(C(=O)NCCc3ccccc3)CC2)c(C)o1	?	-4	3	-6	0	23
CCOC(=O)c1c(C)[nH]c(C(=O)N/N=C/c2cccc(OC)c2)c1C	-6%	-7	-6	-21	-1	4
CSCCC(NC(=O)c1ccco1)C(=O)Nc1ccc(C)cn1 (centres undefined)	-23%	-19	0	-35*	0	0
COc1cc(OC)cc(-c2nc3nc(C)c(CCC(=O)Nc4cc(C)cc(C)c4)c(C)n3n2)c1	-20%	-4	6	-14	0	1
CCOc1ccc(NC(=O)CSc2oc(-c3ccco3)nc2S(=O)(=O)c2ccccc2)cc1	-25%	-1	-9	-4	0	3
CCN1CCN(c2ncc3c(n2)CCN(Cc2ccc(C)s2)C3)CC1	-9%	-1	4	-32*	0	0
O=C(Nc1cccc(-c2cn3ccccc3n2)c1)c1cc2ccccc2oc1=O	?	3	-2	-35*	0	0
CCOC(=O)C1CCCN(c2nc3c(S(=O)(=O)c4ccc(CC)cc4)nnn3c3ccsc23)C1 (centres undefined)	?	-2	-2	2	0	2
NS(=O)(=O)c1ccc(CCNCc2ccccc2OCc2ccc(F)cc2)cc1	-6%	-17	-16	-40*	1	41*
CCC(CC)C(=O)Nc1cc(Cl)ccc1C	.	-4	-5	-4	0	1
Oc1c(CN2CCN(c3ccccc3)CC2)cc(Br)c2cccnc12	-9%	-3	16	-87*	1	0
CN(C)c1ccc(Nc2ncnc3c2c(-c2ccccc2)cn3-c2cccc(Cl)c2)cc1	12%	0	-1	-4	0	-4
Cc1nnc(SCC(=O)NC2CCCCC2)s1	8%	-2	0	5	0	2
